Screening results: PubChem BioAssay, National Center for Advancing Translational Sciences (NCATS)
Pf Dd2 growth: inhibitors of Plasmodium falciparum Dd2 growth | AID 1347417 | Potency, µM (doses to about 28.9 µM), usual class: inhibitors | 120,000 tested, 4.3% active | P. falciparum Dd2 growth, SYBR Green, 72 h; active means well fitted inhibition curve with a large enough effect; further: nearly all actives have a fitted effect of over 65% in size
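Infected erythrocytes (Dd2, 0.3% parasitemia, 2.5% hematocrit final) are added to compound in RPMI-1640/Albumax II medium, grown 72 h at 37C in low oxygen, then lysed with saponin/Triton-X containing SYBR Green and read by fluorescence.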
Numbers stand for hits; – = inactive; [ ] = another dose, or the depositor's remark. This is one part of a sample in which hits are shown more often than they occur.

SMILES	Pf Dd2 growth
O=C(c1ccoc1)N1CCCN(C2CCC3(CCNCC3)CC2)CC1	–
Cc1cc(C)c(NC(=O)Cn2c(=O)n(Cc3ccccc3)c(=O)c3c(C)c(C(=O)N(C)C)sc32)c(C)c1	–
CCCOCc1cc(CN2CCN(c3ccccc3OC)CC2)c(O)c2ncccc12	2.8µM
Cc1noc(C)c1CN1CCCN(S(=O)(=O)c2ccccc2)CCC(=O)NCC1	–
COc1cc(OC)cc(C2NC(=O)NC(C)=C2C(=O)N2CCNC(=O)C2)c1 (centres undefined)	–
CCOc1ccccc1NC(=O)N1CCCCCCN(C)C(=O)[C@H]2CCC[C@H]21	11µM
CCOC(=O)c1c(C)n(-c2ccccc2)c2ccc(OC(=O)c3c(F)cccc3F)cc12	–
Cc1ccc(C)c(C(=O)N2CC(C(=O)N(C)C)C3(CCOCC3)C2)c1 (centres undefined)	–
CN(CC1CCOC1)S(=O)(=O)c1ccc(Br)s1 (centres undefined)	–[5.79 µM]
CCc1ccc(Nc2nc(-c3ccccc3F)no2)cc1	–
CCc1noc(CC2CCOC3(CCN(S(=O)(=O)c4cccc(OC)c4)CC3)C2)n1 (centres undefined)	–
O=C(CN1CCOCC1)N1CCC(c2cc(N3CCCC3)ncn2)CC1	–
CNC(=O)[C@@H](C1CC1)N1CCC[C@H]1C(=O)NCCOC	–
CC(=O)Nc1nc2n(n1)C(c1ccc(F)cc1)C=C(c1ccc(Cl)cc1)N2 (centres undefined)	10µM
Cc1cccc(C(=O)N2CCN(C(=O)c3nnn4c3COC(c3ccccc3)C4)CC2)c1 (centres undefined)	–
Cc1noc(C)c1[S+](=O)([O-])N1CCC2(C1)C(=O)N(Cc1ccccc1)c1ccccc12 (centres undefined)	–
CCOC(=O)C1CCN(c2c(C(=O)c3ccc(OCC)cc3)cnc3ccc(OC)cc23)CC1	10µM
CCc1ccccc1NC(=O)C1CCCN(S(=O)(=O)c2cccc3nsnc23)C1 (centres undefined)	–
COc1cccc(NC(=O)c2ccc(-c3nnc4ccc(NC(=O)C5CCC5)cn34)cc2)c1	0.28µM
